{
  "source": "PubChem BioAssay AID1731",
  "about": "(National Center for Advancing Translational Sciences (NCATS), 2009)",
  "note": "Unmarked numbers belong to inactive results. Calls of active or inactive are those of the source. Calls come from the whole dose curve; as a rule, active = well fitted curve in the direction sought with a large enough effect; inactive = no such curve, though single readings can be large or run the other way.",
  "data": [
    {"molecular_target": "Epidermal growth factor receptor (Homo sapiens) (UniProt P00533)", "sequence (P00533 whole entry, looked up)": "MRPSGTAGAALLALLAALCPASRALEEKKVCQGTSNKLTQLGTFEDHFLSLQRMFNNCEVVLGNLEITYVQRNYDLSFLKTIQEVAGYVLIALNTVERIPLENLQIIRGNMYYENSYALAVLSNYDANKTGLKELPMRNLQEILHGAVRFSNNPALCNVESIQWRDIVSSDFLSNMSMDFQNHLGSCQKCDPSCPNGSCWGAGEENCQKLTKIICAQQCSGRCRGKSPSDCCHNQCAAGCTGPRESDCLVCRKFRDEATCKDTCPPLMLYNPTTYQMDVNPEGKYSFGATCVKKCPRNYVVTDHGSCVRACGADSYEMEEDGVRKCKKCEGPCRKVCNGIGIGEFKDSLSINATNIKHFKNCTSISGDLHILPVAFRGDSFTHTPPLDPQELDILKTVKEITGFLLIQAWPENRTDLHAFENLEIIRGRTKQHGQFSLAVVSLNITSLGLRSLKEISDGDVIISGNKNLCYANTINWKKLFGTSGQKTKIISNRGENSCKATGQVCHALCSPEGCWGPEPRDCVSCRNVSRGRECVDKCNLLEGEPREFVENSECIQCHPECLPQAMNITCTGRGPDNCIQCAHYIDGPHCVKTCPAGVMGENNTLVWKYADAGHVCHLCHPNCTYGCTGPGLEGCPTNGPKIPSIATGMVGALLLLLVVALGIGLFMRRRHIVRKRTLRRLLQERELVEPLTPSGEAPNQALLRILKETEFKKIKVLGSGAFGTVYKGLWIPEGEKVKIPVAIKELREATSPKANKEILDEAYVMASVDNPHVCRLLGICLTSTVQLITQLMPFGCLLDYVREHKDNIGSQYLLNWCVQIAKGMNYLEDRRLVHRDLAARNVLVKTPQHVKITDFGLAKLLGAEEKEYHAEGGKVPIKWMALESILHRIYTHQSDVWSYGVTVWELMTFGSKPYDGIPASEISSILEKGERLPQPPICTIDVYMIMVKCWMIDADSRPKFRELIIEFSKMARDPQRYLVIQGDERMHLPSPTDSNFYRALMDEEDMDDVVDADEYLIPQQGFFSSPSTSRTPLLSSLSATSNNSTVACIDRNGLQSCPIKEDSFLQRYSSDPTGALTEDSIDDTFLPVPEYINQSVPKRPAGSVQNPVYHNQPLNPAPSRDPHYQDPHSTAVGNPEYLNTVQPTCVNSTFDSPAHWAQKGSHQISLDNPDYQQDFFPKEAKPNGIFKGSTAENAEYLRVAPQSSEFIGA", "assay": "Assay for Inhibitors of the ERK Signaling Pathway using a Homogeneous Screening Assay: EGFR Kinase Inhibition", "details": "homogeneous biochemical assay; series mostly up to 21.9 µM; activity change, negative = inhibition: at the top concentration", "description": "qHTS Assay for Inhibitors of the ERK Signaling Pathway using a Homogeneous Screening Assay\nNIH Chemical Genomics Center [NCGC]\nNIH Molecular Libraries Screening Centers Network [MLSCN]\nAssay Submitter (PI): Dr. Wei Zheng, NCGC/NIH\nThe Ras/extracellular-signal-regulated kinase (ERK) mitogen activated protein (MAP) kinase signaling pathway (ERK1/2 cascade) plays is a key role in transmitting signals from the cell surface to the nucleus (Nishida and Gotoh 1993; Chang and Karin, 2001). The cascade is initiated by the small G-protein Ras, which recruits Raf […], where activation occurs. Alternatively, this pathway can be activated by elevating intracellular cAMP.\nActivation of the ERK pathway is essential in increased cell division and cell survival. Sustained and constitutive activation of the ERK pathway, however, has been linked to uncontrolled cell proliferation, increased cell survival, and tumor progression. Thus, the ERK has been as an attractive target for cancer chemotherapy in the past few years (Sebolt-Leopold and Herrera, 2004). Given its physiological and pathological importance, assessment of ERK phosphorylation has been broadly performed in both basic research and drug discovery. Most assays for the measurement of ERK phosphorylation use the antibody-based detection methods, such as western blot and ELISA. These assays require multiple reagent additions with cell wash steps and are not suitable for high-throughput screening.\nThe current cell-based ERK phosphorylation assay was performed using AlphaScreen platform. AlphaScreen is a two bead-based proximity-dependent chemical energy transfer luminescent assay platform. The assay reagents (ERK SureFire(TM) kit) were supplied from TGR BioSciences (Australia). In the presence of specific antibodies, phosphorylated ERK will bring \"donor\" and \"acceptor\" beads to a proximity range (<200 nm), and subsequently lead a chemical luminescent reaction upon exciting donor beads with 680 nm laser. To validate pathway hits from the cell-based assay, enzyme assays consisting of EGFR tyrosine kinase, Raf and MEK were used as a means of deciphering the enzymes of target for the prioritized group of compounds derived from the HEK-293 cell based assay. The compounds were tested against significant members of the ERK signaling pathway EGFR and EGFR mutants (EGFR L858R, EGFR T790M, and EGFR L858R T790M). In order to establish the specificity of the prioritized compounds for EGFR and EGFR mutants, the compounds were also assayed against other important ERK signaling pathway enzymes, c-RAF and MEK-1.\nNCGC Assay Protocol Summary:\nThe HTRF kinase assay (components supplied as kit by Cisbio) was chosen for the EGFR and EGFR mutant enzyme assays that applied the time resolved fluorescence resonance energy transfer (TR-FRET) principle. A peptide substrate is labeled with a biotin that can bind to XL665 labeled streptavidin and the anti-phosphoresidue antibody is labeled with Eu+. Upon phosphorylation of the substrate, the antibody binds to phosphorylated substrate that enables TR-FRET detection in homogenous assay format.\nAn HTRF Kinease TK assay kit (Cisbio, Bedford, MA) was used to develop the EGFR and EGFR mutant assays (Harbert et al., 2008. Harbert C, Marshall J, Soh S, Steger K. Development of a HTRF Kinase Assay for Determination of Syk Activity. Current Chemical Genomics. 1: 20-26. 2008). EGFR and EGFR mutants were obtained from Invitrogen. […]", "values": [
      {"smiles": "CN1CCN(c2cccc3c2C(=O)c2ccccc2C3=O)CC1", "activity change, negative = inhibition": "-7.67%"},
      {"smiles": "Cn1nc(-c2ccccc2)nc2c(=O)n(C)c(=O)nc1-2", "activity change, negative = inhibition": "-16.4%"},
      {"smiles": "CCn1nc(-c2cccs2)nc2c(=O)n(C)c(=O)nc1-2", "activity change, negative = inhibition": "-15.7% [at 65.8 µM]"},
      {"smiles": "CCn1nc(-c2ccccc2)nc2c(=O)n(C)c(=O)nc1-2", "activity change, negative = inhibition": "-14.2% [at 65.8 µM]"},
      {"smiles": "Cc1nc2c(=O)n(C)c(=O)nc-2n(C)n1", "outcome": "inactive"}
    ]}
  ]
}
